Compounds with a hit are over-represented: about 2.8% of the library has one in this group of screens.
PAFAH2 inh: inhibitors of human PAFAH2. inhibition, % at 3.39 µM. recombinant PAFAH2, FP-rhodamine activity probe, fluorescence polarization. Q99487. hit rate 0.99% among 340,000;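 active = inhibition above the mean over all tested compounds plus 3 SD, cut at about 30% in these data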;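 note: inhibitors block probe labeling of enzyme so polarization drops; 0% = enzyme with DMSO and 100% = wells lacking PAFAH2 protein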
PAFAH1B3 inh: inhibitors of human PAFAH1B3; Q15102; recombinant PAFAH1B3, FP-rhodamine probe, fluorescence polarization; inhibition, % at 3.39 µM; hit rate 0.28% among 340,000; AID 492972;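 active = inhibition above the screen-wide average of all tested compounds plus 3 SD, cut at about 25% in these data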;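 note: 0% = enzyme with DMSO only and 100% = wells lacking PAFAH1B3 protein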
Target sequence (Q15102 whole entry, looked up): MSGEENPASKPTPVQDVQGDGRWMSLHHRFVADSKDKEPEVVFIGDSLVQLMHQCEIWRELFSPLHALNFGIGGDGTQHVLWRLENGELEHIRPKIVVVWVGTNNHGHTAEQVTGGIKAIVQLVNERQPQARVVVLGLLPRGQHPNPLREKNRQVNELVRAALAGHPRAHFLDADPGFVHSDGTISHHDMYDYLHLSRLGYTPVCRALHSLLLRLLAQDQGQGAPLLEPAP
pPAFAH inh: inhibitors of human plasma PAF acetylhydrolase (pPAFAH). Q13093. recombinant pPAFAH, FP-rhodamine probe fluorescence polarization. inhibition, % at 3.39 µM. hit rate 1.5% among 330,000. AID 463082;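 active = inhibition above the mean inhibition across the screen plus 3 SD, cut at about 25% in these data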;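 note: inhibitors block binding of the rhodamine activity-based probe so polarization drops; 0% = enzyme with DMSO and 100% = wells lacking pPAFAH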
PAFAH1B2 FP inh: blocks human PAF acetylhydrolase 1b catalytic subunit 2; P68402; recombinant PAFAH1B2, FP-rhodamine activity probe, fluorescence polarization; inhibition, % at 3.39 µM; hit rate 1.2% among 340,000; AID 492953;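 active = inhibition above the mean of all tested compounds plus 3 SD, cut at about 24% in these data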;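 note: 0% = enzyme with DMSO and 100% = wells lacking PAFAH1B2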
Target sequence (P68402 whole entry, looked up): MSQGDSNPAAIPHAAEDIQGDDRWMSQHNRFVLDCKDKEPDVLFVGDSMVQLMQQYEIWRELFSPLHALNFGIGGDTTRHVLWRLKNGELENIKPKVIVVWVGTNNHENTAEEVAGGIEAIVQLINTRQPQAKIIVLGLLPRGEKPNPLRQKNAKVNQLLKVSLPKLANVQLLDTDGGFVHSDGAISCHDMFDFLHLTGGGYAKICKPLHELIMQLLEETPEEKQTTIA
Fam108B counter: Fam108B inhibition, counter-screen for RBBP9 inhibitors; AID 1947; hit rate 0.33% among 300,000; inhibition, % at 9.51 µM; recombinant Fam108B, FP-Rh probe fluorescence polarization;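 active = inhibition above the screen mean inhibition plus 3 SD, computed separately per campaign, cut at about 18% in these data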;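 note: inhibitors lower polarization as less probe binds the enzyme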
PME-1 primary: PME-1 (human) inhibition; Q9Y570; recombinant PME-1, FP-Rh probe fluorescence polarization; hit rate 0.53% among 320,000; inhibition, % at 5.9 µM; AID 2130;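 active = inhibition above the campaign mean of all compounds plus 3 SD, cut at about 26% in these data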;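 note: competitive labeling of PME-1 active site by serine hydrolase directed probe; 0% = PME-1 with DMSO and 100% = wells lacking PME-1 enzyme; inhibitors block probe labeling so polarization falls and inhibition rises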
* marks the source's active call; other numbers are inactive results; nt = no result shown.

SMILES | PAFAH2 inh | PAFAH1B3 inh | pPAFAH inh | PAFAH1B2 FP inh | Fam108B counter | PME-1 primary
Cc1ccc(NC(=S)Nc2nc(CC(=O)Nc3ccccc3)cs2)cc1 | -16.8 | -13.6 | -5.6 | -0.5 | -18.4 | -20.6
Cc1cc([N+](=O)[O-])c2c(c1C)C1C=CCC1C(c1ccccn1)N2 (centres undefined) | nt | nt | 27.5* | nt | 11.9 | 7.5
CCOC(=O)N1CCN(C(=O)COC(=O)CNC(=O)c2ccc(OCC)c(OCC)c2)CC1 | 0.1 | 6.7 | nt | 0.8 | nt | nt
Cc1ccc(C(=O)OCC(=O)N2c3ccccc3NC(=O)C2(C)C)cc1S(=O)(=O)N1CCCCC1 | 7.8 | 8.2 | 3.8 | 27.2* | nt | nt
COc1ccc(OC)c(CCNC(=O)c2ccc(CS(=O)(=O)c3ccc(Br)cc3)o2)c1 | 7.4 | 7.2 | 2.9 | 27.1* | 0.4 | 12.7
CCc1ccccc1NC(=S)NCCSc1ccc(Cl)cc1 | 4.0 | -2.5 | 30.7* | 36.7* | -3.8 | -0.6
CSCCC(NC(=O)c1ccccc1Cl)C(=O)NCCc1ccccn1 (centres undefined) | 4.9 | 4.1 | 3.0 | -3.5 | nt | nt
O=C(CSc1ccccn1)N/N=C/c1c[nH]c2ccccc12 | 7.6 | 5.2 | 2.2 | -4.2 | -0.5 | 5.8
Cc1ccccc1NC(=O)c1sc2nc(N3CCOCC3)c3c(c2c1N)CCCC3 | -0.5 | 4.0 | 27.1* | 3.0 | 1.0 | 11.5
CC(=O)Nc1ccc(-c2nnn(CC(=O)c3ccc(F)cc3)n2)cc1Cl | 1.1 | 9.4 | -1.8 | 6.3 | 0.7 | -4.4
O=C(NCC1CCCO1)C(=O)N/N=C/c1ccc(OCc2ccccc2Cl)cc1 (centres undefined) | 4.6 | 6.0 | 29.7* | 3.4 | -1.6 | -6.5
Cc1ccc(N(Cc2cc3ccc(C)cc3[nH]c2=O)S(C)(=O)=O)c(C)c1 | -2.2 | -1.9 | 1.7 | -2.3 | 0.6 | -0.3
O=C(OCC(=O)C12CC3CC(CC(C3)C1)C2)c1ccc(O)cc1O | 33.5* | -3.3 | 5.3 | 26.4* | -0.2 | -4.6
O=C(C[C@H]1C/C=C\CC[C@H](Cc2ccc(F)cc2)C(=O)O[C@@H](c2ccccc2)CNC1=O)N[C@H](CO)Cc1ccccc1 | 7.4 | 2.2 | 1.8 | 12.6 | nt | nt
COC(=O)C(C)Oc1ccc2c3c(c(=O)oc2c1)CCCCC3 (centres undefined) | 2.5 | -0.7 | 27.7* | 0.6 | 1.8 | -1.2
CC(C)(C)C(=O)Nc1nc2c(s1)CN(Cc1ccccc1)CC2 | 2.5 | 11.8 | -0.1 | 7.0 | -0.8 | -1.5
O=C(CSc1nc2ccccc2o1)NC(=O)NCc1ccccc1 | -2.9 | 6.8 | -1.3 | -25.6 | -6.9 | -5.0
CC(OC(=O)Cn1ccccc1=O)C(=O)Nc1cc(Cl)cc(Cl)c1 (centres undefined) | 7.3 | 7.2 | 2.6 | 1.2 | nt | nt
O=C(CSc1ccccn1)C12CC3CC(CC(C3)C1)C2 | 8.5 | 0.8 | 3.2 | 26.4* | -1.9 | -2.2
CC(=O)Nc1ccc(Nc2nc(-c3ccccc3)nc3ccccc23)cc1 | 0.0 | 21.9 | 27.8* | 6.1 | 8.3 | 2.9
COc1ccc(CC(=O)OCc2csc(CC(=O)Nc3ccc(C)cc3)n2)cc1 | 10.1 | 13.3 | 27.1* | -2.6 | nt | nt
COc1cccc(C(=O)OCC(=O)N2CCc3ccccc3C2)c1 | 17.9 | 1.8 | 3.6 | 0.4 | nt | nt
COc1ccc(Cl)cc1NC(=O)C/C(C)=N/NC(=O)Cc1ccccc1 | 7.7 | 8.1 | -5.8 | -1.2 | -2.3 | -3.6
C=CCN(CC=C)C(=O)c1ccc(OC2CCN(Cc3ccccn3)CC2)cc1 | 8.7 | 4.1 | 3.9 | -3.1 | -0.8 | 1.2
Cc1ccc(NC(=O)COC(=O)CN2C(=O)c3ccccc3C2=O)cc1 | 10.7 | 11.2 | 2.9 | 5.1 | nt | 1.3
SMILES | PAFAH2 inh | PAFAH1B3 inh | pPAFAH inh | PAFAH1B2 FP inh | Fam108B counter | PME-1 primary
O=C(COc1ccc(S(=O)(=O)Nc2ccccc2)cc1)NCc1cccnc1 | 0.5 | 8.3 | 29.4* | -0.5 | -0.7 | -0.7
O=C(COC(=O)c1ccco1)NNC(=O)c1ccc(Cl)cc1 | 10.6 | 10.6 | 1.1 | 5.0 | nt | nt
O=C(Nc1ccc(Cl)cn1)C1CC1 | 0.2 | 2.8 | 3.1 | 3.0 | -1.6 | 1.0
O=C(COC(=O)c1ccc(F)cc1Cl)NC1CCCCCCC1 | 85.9* | 7.7 | 33.4* | 4.9 | nt | nt
N#CC1=C(SCC(=O)NC23CC4CC(CC(C4)C2)C3)NC(=O)C(C#N)C12CCCCC2 (centres undefined) | 33.2* | 1.5 | 6.6 | 37.4* | 0.7 | 1.1
Cc1cc(SCC#N)n2nc(C)c(-c3ccccc3)c2n1 | 9.4 | 3.2 | 31.9* | -1.1 | -3.5 | 2.7
CCc1ccc2oc(=O)cc(CN(C)Cc3ccccc3)c2c1 | -8.7 | 2.9 | -0.1 | 37.7* | 1.8 | -0.2
CCOC(=O)C1Nc2c(F)cc(C)cc2C2C=CCC12 (centres undefined) | nt | nt | 10.0 | nt | 5.2 | 3.5
CCC1CCCCN1C(=O)CSc1nnc(CNC(=O)c2cc(OC)c(OC)c(OC)c2)o1 (centres undefined) | -0.4 | 12.1 | 2.1 | 6.1 | -3.0 | 2.8
CC(C)(C)c1ccc(OCC(=O)N2CCN(c3ncccn3)CC2)cc1 | 15.6 | -3.9 | 25.8* | 2.8 | 2.2 | 1.6
CC(=O)N1CCN(c2ccc(NC(=S)NC(=O)COc3ccc(C(C)(C)C)cc3)cc2)CC1 | -9.3 | -2.3 | 13.2 | 2.0 | 0.2 | 39.9*
CCOC(=O)N1CCC(NC(=O)CC2C(=O)NCCN2Cc2cccc(F)c2F)CC1 (centres undefined) | -4.5 | 6.6 | 6.7 | 3.3 | -4.5 | 2.2
CCOC(=O)N1CCN(Cc2nc3cc(NC(=O)c4cccs4)ccc3n2CC)CC1 | -0.9 | -3.6 | 3.4 | 3.3 | -7.1 | 4.2
Cc1ccc(N(CC(N)=O)C2SC(=O)N(Cc3ccccc3)C2=O)cc1 (centres undefined) | 5.9 | 12.0 | 0.6 | 25.6* | 1.5 | -3.5
COC(=O)C1CCN(C(=O)COC(=O)/C=C/c2ccc(O)c(OC)c2)CC1 | -0.6 | -3.9 | 4.3 | 6.3 | nt | nt
COCCN(Cc1ccco1)C(=O)C1CCCN(c2ncnc3c2nc2n3CCCCC2)C1 (centres undefined) | 7.5 | 8.8 | -3.9 | 4.1 | -0.4 | -5.2
O=C(CC1C(=O)NCCN1Cc1ccc(-c2ccccc2)cc1)NCCCn1ccnc1 (centres undefined) | 5.4 | 3.6 | 2.1 | 4.1 | -4.5 | -0.5
N#Cc1c(CSCC(=O)O)cc(=O)n2c1[nH]c1ccccc12 | 3.1 | 6.8 | 26.6* | 1.9 | 2.0 | -2.0
O=C1c2ccccc2-c2n[nH]c(=O)c3ccc(N4CCCCC4)c1c23 | 12.9 | 9.8 | 32.6* | 8.2 | 2.9 | 7.6
O=C(N/N=C/c1cc(Cl)cc([N+](=O)[O-])c1O)NC12CC3CC(CC(C3)C1)C2 | 53.3* | 22.4 | 9.6 | 59.4* | 3.0 | 7.9
COC(=O)c1ccc(Sc2ccccc2NS(=O)(=O)c2ccc(C)cc2)nc1 | -1.9 | 4.9 | 1.6 | 4.3 | -3.3 | 28.9*
CSc1ccc(/C=N/NC(=O)CN2CCN(Cc3ccc(C)cc3)CC2)cc1 | 4.6 | 2.3 | -0.8 | -2.0 | 2.9 | -2.2

From PubChem BioAssay
